From PubChem BioAssay AID652134 (The Scripps Research Institute Molecular Screening Center, 2013)
Hit rate of the full screen: of about 2,400 compounds, about 2,100 (88%) were called active.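 The calls were made as follows: active = inhibition above the average of every tested compound plus 3 SD (cut at about 3.8% in these data); inactive = the rest.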 The set was probably picked from earlier hits. Not all results are given here.

biological target: Nuclear receptor subfamily 0 group B member 1 (Homo sapiens) (UniProt P51843); test: NR0B1 repressor blockers, StAR reporter readout – cell-based, luminescence, HEK293T, full-length DAX-1, SF-1 activated StAR promoter, confirmation (AID 652134); conditions: HEK293T StAR-promoter luciferase reporter, SF-1/DAX-1 repression; at 6.8 µM; active compounds read high;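 also: 0% = DAX-1 cells with DMSO and 100% = no DAX-1 control cells with DMSO; active compounds raise luminescence by relieving repression of the StAR reporter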
Sequence (P51843 whole entry, looked up): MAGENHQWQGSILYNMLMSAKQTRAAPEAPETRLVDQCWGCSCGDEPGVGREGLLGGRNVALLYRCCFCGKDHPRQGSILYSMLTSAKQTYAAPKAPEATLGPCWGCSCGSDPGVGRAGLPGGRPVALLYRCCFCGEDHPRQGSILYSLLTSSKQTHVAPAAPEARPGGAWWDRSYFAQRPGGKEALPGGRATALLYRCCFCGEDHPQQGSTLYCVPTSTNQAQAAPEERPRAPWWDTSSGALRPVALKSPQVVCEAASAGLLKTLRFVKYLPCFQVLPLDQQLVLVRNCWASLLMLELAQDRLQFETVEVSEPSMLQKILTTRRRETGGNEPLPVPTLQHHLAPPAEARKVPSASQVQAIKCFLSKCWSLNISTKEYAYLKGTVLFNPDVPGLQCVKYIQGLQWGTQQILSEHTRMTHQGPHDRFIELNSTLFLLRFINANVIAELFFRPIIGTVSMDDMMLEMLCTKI

Structure (SMILES) | inhibition
Cc1nc(NC(=O)c2ccc3c(c2)OCCO3)ccc1Br | 12.1% (active)
CCc1ccc(NC2Nc3cc(C)nn3S2)cc1 (configuration not stated) | 10.6% (active)
Cc1cc(C(=O)NCCc2ccc(Cl)cc2)c(C)o1 | 3.8% (active)
O=C(NC(=S)Nc1ccc(Cl)cc1Cl)C1CC1 | 5.19% (active)
O=C(O)c1ccc(N/N=C/c2cn(-c3ccccc3)nc2-c2cccs2)cc1 | 12.7% (active)
Nc1ccc2nn(-c3ccc(Cl)cc3)nc2c1 | 15.9% (active)
COc1ccc(-c2cn3ccc(C)cc3n2)cc1 | 9.6% (active)
CNCC(O)c1ccc(O)c(O)c1 (configuration not stated) | 3.72% (active)
COc1ccc(-c2cn3ccsc3n2)cc1 | 12.2% (active)
COc1cccc(/C=C/C(=O)Nc2ccc3c(c2)OCCO3)c1 | 3.84% (active)
O=[N+]([O-])c1ccc2oc(-c3cccc(O)c3)nc2c1 | 10.7% (active)
COc1ccc(C(=O)NCC[N+](C)(C)C)cc1 | 1.64% (inactive)
COc1ccccc1-c1cc(C(=O)N2CCCCC2)no1 | 13.3% (active)
CC1CCN(CCCNC(=O)CN2C(=O)CSc3ccc(S(=O)(=O)N4CCCCC4)cc32)CC1 | 2.3% (inactive)
O=C(Nc1ccn(Cc2ccccc2)n1)c1n[nH]c([N+](=O)[O-])c1Cl | 10.4% (active)
Cc1ccccc1Nc1nc(N)nc(CSc2ccccc2)n1 | 19.3% (active)
Cc1cc(N)n2nc(-c3ccc(C(C)(C)C)cc3)cc2n1 | 13.7% (active)
O=C(NCC1CCCO1)c1cc2c(s1)CCCC2 (configuration not stated) | 5.13% (active)
c1ccc2[nH]c(-c3nc4ccccc4[nH]3)nc2c1 | 11.3% (active)
Nc1c(C(=O)Nc2ccc3c(c2)OCCO3)nnn1Cc1ccccc1 | 12.5% (active)
O=C(Nc1ncccc1O)c1ccc(S(=O)(=O)N2CCCC2)cc1 | 10.3% (active)
O=C(c1cnn(-c2ccc(Cl)cc2)c1)c1ccccc1O | 11.7% (active)
CC(Oc1ccccc1[N+](=O)[O-])C(=O)N/N=C/c1ccoc1 (configuration not stated) | 1.13% (inactive)

Structure (SMILES) | inhibition
Cc1c(C(=O)Nc2ccccn2)oc2ccc(Br)cc12 | 12.8% (active)
CC1CCCN(c2ccc(C(=O)NCCc3ccccc3)cn2)C1 (configuration not stated) | 7.54% (active)
CN(C(=O)c1cc2c(=O)n3ccccc3nc2s1)C1CCCCC1 | 9.28% (active)
CCOC(=O)c1c(S(=O)(=O)Nc2ccc(CN3CCC(C)CC3)cc2)c(C)n(C)c1C | 4.2% (active)
O=C(Nc1ccc(NC(=O)c2cccs2)cn1)c1ccco1 | 12.9% (active)
COc1ccc(-c2csc(-c3cccs3)n2)cc1OC | 10.7% (active)
OC(c1ccccc1)c1nc(-c2cnc3ccccc3c2)cs1 (configuration not stated) | 13% (active)
O=c1oc(/C=C/c2ccccc2)nc2ccccc12 | 11.2% (active)
Clc1ccc(Nc2nc(-c3cccs3)cs2)nc1 | 13.8% (active)
O=C(c1cc(-c2ccccc2O)on1)N1CCCC1 | 11.2% (active)
S=C(c1ccc(-c2ccccc2)o1)N1CCCCC1 | 11% (active)
O=c1c2c(nc3cc(-c4cccc(Cl)c4)[nH]n13)CCCC2 | 22.3% (active)
CN1OC[C@@H]2CN[C@H](c3ccc(-c4ccccc4)cc3)C[C@@H]21 | 8.84% (active)
CCCc1cc(C(=O)Nc2ccc(Cl)cn2)cs1 | 8.76% (active)
O=C(CSc1cccc[n+]1[O-])c1ccc(-c2ccccc2)cc1 | 3.72% (active)
Cc1ccc(-c2nc3ccc(Br)cn3c2Cc2ccccc2C(F)(F)F)cc1 | 5.68% (active)
Brc1ccc2nc(N3CCCC3)sc2c1 | 7.35% (active)
O=C(O)c1cccc(N=NN2CCCCCC2)c1 | 15% (active)
COc1ccccc1Cc1c(-c2ccc(F)cc2)nc2ccc(C)cn12 | 4.48% (active)
O=C(CCc1ccccc1)Nc1ncc([N+](=O)[O-])s1 | 3.12% (inactive)
NS(=O)(=O)c1ccc2nc(NC(=O)C3=COCCO3)sc2c1 | 9.88% (active)
Cc1ccc(S(=O)Cc2ccc(C(=O)N3CCN(C4CCCCC4)CC3)o2)cc1 (configuration not stated) | 5.33% (active)
O=C(NCCc1ccc(F)cc1)c1ccc2nccnc2c1 | 12.4% (active)

Structure (SMILES) | inhibition
O=C(c1cnn2ccccc12)N1CCc2ccccc21 | 9.73% (active)
COc1ccc2nc(SCc3ccccc3)nc(C)c2c1 | 20.3% (active)
Cc1csc(SCC(=O)Nc2sccc2C#N)n1 | 16.1% (active)
CCC(=O)Nc1ccc(-c2ccc(N3CCCCC3)nn2)cc1 | 3.57% (inactive)
COc1ccc(Nc2ncc(F)c(N3CCOCC3)n2)cc1 | 11.3% (active)
O=C(Nc1ccccc1)c1ccc2c(c1)OCCCO2 | 15.6% (active)
O=C(NCCc1c[nH]c2ccccc12)c1cc2ccccc2oc1=O | 10.1% (active)
CCCc1cc(C(=O)Nc2ccc(C(=O)OC)cc2)cs1 | 3.03% (inactive)
O=C(Nc1ncccc1O)c1ccc(C(=O)c2ccccc2)cc1 | 51.3% (active)
CCOc1ccc(-c2nnc(-c3ccco3)o2)cc1 | 9.81% (active)
CC[C@]1(O)C[C@@H]2CN(CCc3c([nH]c4ccccc34)[C@@](C(=O)OC)(c3cc4c(cc3OC)N(C)[C@H]3[C@@](O)(C(=O)OC)[C@H](OC(C)=O)[C@]5(CC)C=CCN6CC[C@]43[C@@H]65)C2)C1 | 19.4% (active)
O=C(NCCOc1ccccc1)c1ccccc1F | 13.3% (active)
CC(C)(O)C#Cc1ccc(CNC[C@H]2O[C@@H](n3cnc4c(=O)[nH]c(N)nc43)[C@H](O)[C@@H]2O)s1 | -1.28% (inactive)
NC(=O)CSc1nnc(NC(=O)c2ccc3ccccc3c2)s1 | 10% (active)
Cc1ccc(N/C=C/C(=O)c2ccccc2)cc1C | 10.3% (active)
Cc1ccc(-c2nc3ccccc3[nH]2)cc1N | 11.7% (active)
COc1ccc(OCc2cc(C(=O)N3CCCC3)no2)c2ccccc12 | 6.33% (active)
COc1ccc(/C=C/C(=O)Nc2ccc(C34CC5CC(CC(O)(C5)C3)C4)cc2)cc1OC | 4.27% (active)
COc1ccc2nc(-c3ccccn3)ccc2c1 | 12.2% (active)
CCSc1nnc(NC(=O)c2ccc(C)cc2)s1 | 10% (active)
O=C1C(C=NCC2CCCO2)=C(O)c2ccccc21 (configuration not stated) | 7.49% (active)
